Laboratory results taken from PubChem BioAssay (Tox21).
Unmarked numbers belong to inactive results. Inconclusive results are not listed. Where a call stands in place of a potency, no number is given. Activity calls are given as the source filed them. Unless noted, the call rests on the fitted dose curve; in most records, active means well fitted curve in the direction sought with a large enough effect in the repeat runs; inconclusive means weak or mixed curves; inactive means no such curve, though single readings can be large; an effect the other way counts as inactive or inconclusive.

target: Thyrotropin-releasing hormone receptor (Homo sapiens) (UniProt P34981); assay: qHTS assay to identify small molecule agonists of the thyrotropin-releasing hormone receptor (TRHR) signaling pathway (AID 1346891; calls by dose curve); conditions: TRHR-HEK293 calcium fluorescence, agonist mode; series mostly up to 57.6 µM
Sequence (P34981 whole entry, looked up): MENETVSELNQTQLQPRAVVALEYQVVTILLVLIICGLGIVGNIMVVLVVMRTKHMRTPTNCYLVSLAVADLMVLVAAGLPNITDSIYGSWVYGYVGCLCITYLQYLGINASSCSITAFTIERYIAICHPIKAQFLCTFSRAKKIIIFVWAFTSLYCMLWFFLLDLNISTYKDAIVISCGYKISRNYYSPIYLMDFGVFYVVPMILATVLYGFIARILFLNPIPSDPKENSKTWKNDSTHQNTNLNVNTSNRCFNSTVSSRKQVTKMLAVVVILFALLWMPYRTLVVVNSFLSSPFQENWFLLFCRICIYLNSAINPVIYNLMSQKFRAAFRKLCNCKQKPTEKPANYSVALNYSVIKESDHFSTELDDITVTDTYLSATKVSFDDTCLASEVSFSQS
Outline: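 Agonist-mode intracellular calcium readout: kinetic fluorescence over 3 min at 1 s intervals after compound addition to TRHR-HEK293 cells (18 h seeded, 2 h dye-loaded at 37 C). Fifteen concentrations, triplicates.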

Q: With `O=C(O)CN(CCN(CC(=O)O)CC(=O)O)CCN(CC(=O)O)CC(=O)O` as the compound, how does the activation read?
A: The activation was -0.051% [at 11.8 µM].

Q: Which Potency does the source give for `CN1CCN(C2=Nc3cc(F)ccc3Cc3ccccc32)CC1` here?
A: Its Potency is “inactive”.

Q: Which Potency does the source give for `Nc1ccc(Oc2ccc(N)c(N)c2)cc1` here?
A: Its Potency is “inactive”.

Q: For `COc1cc2c(cc1N)oc1ccccc12`, which Potency is on record?
A: Its Potency is “inactive”.

Q: For `Nc1ccc2ccccc2c1S(=O)(=O)O`, which Potency is on record?
A: Its Potency is “inactive”.

Q: With `NC(=O)NS(=O)(=O)c1ccc(Cl)cc1` as the compound, how does the Potency read?
A: Its Potency is “inactive”.

Q: With `CCN(CCCc1ccccc1)CCCc1ccccc1` as the compound, how does the Potency read?
A: Its Potency is “inactive”.

Q: With `CN(C)CC[C@@H](c1ccc(Cl)cc1)c1ccccn1` as the compound, how does the Potency read?
A: Its Potency is “inactive”.

Q: Which Potency does the source give for `CCCS(=O)c1ccc2nc(NC(=O)OC)[nH]c2c1` (stereo not given) here?
A: The Potency was “inactive”.

Q: Which Potency does the source give for `O=C(O)[C@@H](O)[C@H](O)[C@H](O)[C@@H](O)C(=O)O` here?
A: Its Potency is “inactive”.

Q: With `Cc1ccccc1C(=O)Nc1ccc(C(=O)N2CCCC(O)c3cc(Cl)ccc32)c(C)c1` (stereo not given) as the compound, how does the Potency read?
A: The Potency was “inactive”.

Q: With `CC(C)c1ccccc1` as the compound, how does the Potency read?
A: Its Potency is “inactive”.

Q: For `CCCCCCCCCC#N`, which Potency is on record?
A: The Potency was “inactive”.

Q: For `CC(=O)O[C@H]1CC[C@@]2(C)C(=CC[C@@H]3[C@@H]2CC[C@]2(C)C(C(C)=O)=CC[C@@H]32)C1`, which Potency is on record?
A: Its Potency is “inactive”.

Q: For `NC(Cc1ccc(F)cc1)C(=O)O` (stereo not given), which activation is on record?
A: The activation was 0.148% [at 5.23 µM].

Q: Which Potency does the source give for `COc1ccc2nc(NC(=O)Nc3ccccc3)sc2c1` here?
A: The Potency was “inactive”.

Q: With `CCCCC(CC)COC(=O)COc1cc(Cl)c(Cl)cc1Cl` (stereo not given) as the compound, how does the Potency read?
A: Its Potency is “inactive”.

Q: With `O=C1Nc2ccc([N+](=O)[O-])cc2C1=O` as the compound, how does the Potency read?
A: Its Potency is “inactive”.

Q: With `Cc1nc(N)nc(N)c1-c1ccc(Cl)c(Cl)c1` as the compound, how does the Potency read?
A: Its Potency is “inactive”.

Q: With `O=Cc1ccc(O)c(O)c1O` as the compound, how does the Potency read?
A: Its Potency is “inactive”.

Q: With `Cc1ccc([N+](=O)[O-])c(N)c1` as the compound, how does the Potency read?
A: Its Potency is “inactive”.

Q: For `CCC(=O)c1ccc2c(c1)N(CCCN(C)C)c1ccccc1S2`, which Potency is on record?
A: Its Potency is “inactive”.

Q: For `OCc1c2ccccc2cc2ccccc12`, which Potency is on record?
A: Its Potency is “inactive”.

Q: With `CN(CCCN1c2ccccc2CCc2ccccc21)CC(=O)c1ccc(Cl)cc1` as the compound, how does the Potency read?
A: The Potency was “inactive”.

Q: For `CCCCNC(=S)NCCCC`, which Potency is on record?
A: Its Potency is “inactive”.

tested on: not listed separately; assay: Human pregnane X receptor (PXR) small molecule agonists, qHTS cell viability counter screen (AID 1346977); conditions: PXR-Luc HepG2 viability, CellTiter-Fluor, 24 h; series mostly up to 92.4 µM; further: nearly all actives have a fitted effect of over 50% in size
Outline: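 Same-well viability read: CellTiter-Fluor added after 23 hr compound exposure, fluorescence measured 1 hr later. Cells were PXR-Luc HepG2 seeded at 2,000/well in 5% charcoal-stripped FBS medium, rested 5 hr before dosing at 37 C.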

Q: Which Potency does the source give for `C[C@@H](N)C(=O)O` here?
A: Its Potency is “inactive”.

Q: For `CCCCC(=O)O[C@]1(C(=O)CO)[C@H](C)C[C@H]2[C@@H]3CCC4=CC(=O)C=C[C@]4(C)[C@@]3(F)[C@@H](O)C[C@@]21C`, which Potency is on record?
A: The Potency was “inactive”.

Q: For `CCOc1ccc(NS(=O)(=O)c2ccc(N)cc2)nn1`, which Potency is on record?
A: The Potency was “inactive”.

Q: For `CCCCCCn1c(=O)c2c(ncn2C)n(C)c1=O`, which Potency is on record?
A: The Potency was “inactive”.

Q: For `CCCc1c2oc(C(=O)O)cc(=O)c2cc2c(=O)cc(C(=O)O)n(CC)c12`, which Potency is on record?
A: Its Potency is “inactive”.

Q: With `N#CSCC(=O)O` as the compound, how does the Potency read?
A: Its Potency is “inactive”.

Q: Which Potency does the source give for `CC(C)CCCCCCc1ccc(OCCOCCO)cc1` here?
A: The Potency was “inactive”.

Q: Which Potency does the source give for `CCc1nnc(NS(=O)(=O)c2ccc(N)cc2)s1` here?
A: The Potency was “inactive”.

Q: Which Potency does the source give for `C=CCc1cc(OC)c(O)c(C(=O)NCCO)c1` here?
A: Its Potency is “inactive”.

Q: Which Potency does the source give for `CC(C)OC(C)C` here?
A: The Potency was “inactive”.

Q: For `O=C(O[C@@H](C(=O)O)[C@@H](OC(=O)c1ccccc1)C(=O)O)c1ccccc1`, which Potency is on record?
A: The Potency was “inactive”.

Q: With `CCCCCCCOC(=O)CCC` as the compound, how does the Potency read?
A: Its Potency is “inactive”.

Q: With `CCc1cc(Cl)c(OC)c(C(=O)NC[C@@H]2CCCN2CC)c1O` as the compound, how does the Potency read?
A: The Potency was “inactive”.

tested on: not listed separately; assay: Caspase-3/7 induction in HepG2 cells by small molecules, qHTS assay (AID 1346978); conditions: HepG2 caspase-3/7 activation, Caspase-Glo luminescence, 17 h; series mostly up to 92.4 µM; further: nearly all actives have a fitted effect of over 15% in size
Outline: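 Wild-type HepG2 cells (2,000/well) were settled 5 h at 37 C, 5% CO2, then exposed to compounds in DMSO for 17 h. Caspase-3/7 activity was read by luminescence 30 min after adding Caspase-Glo 3/7 reagent at room temperature.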

Q: Which caspase activation does the source give for `O=C(O)CN(CCN(CC(=O)O)CC(=O)O)CCN(CC(=O)O)CC(=O)O` here?
A: Its caspase activation is 0.916% [at 19 µM].

Q: With `COc1cc2c(cc1N)oc1ccccc12` as the compound, how does the Potency read?
A: The Potency was “inactive”.

Q: Which Potency does the source give for `C[C@@H](N)C(=O)O` here?
A: The Potency was “inactive”.

Q: Which Potency does the source give for `CCCCC(=O)O[C@]1(C(=O)CO)[C@H](C)C[C@H]2[C@@H]3CCC4=CC(=O)C=C[C@]4(C)[C@@]3(F)[C@@H](O)C[C@@]21C` here?
A: The Potency was “inactive”.

Q: With `Nc1ccc2ccccc2c1S(=O)(=O)O` as the compound, how does the Potency read?
A: The Potency was “inactive”.

Q: With `NC(=O)NS(=O)(=O)c1ccc(Cl)cc1` as the compound, how does the Potency read?
A: Its Potency is “inactive”.

Q: For `CCN(CCCc1ccccc1)CCCc1ccccc1`, which Potency is on record?
A: The Potency was “inactive”.

Q: Which Potency does the source give for `CCCS(=O)c1ccc2nc(NC(=O)OC)[nH]c2c1` (stereo not given) here?
A: Its Potency is “inactive”.

Q: For `CCOc1ccc(NS(=O)(=O)c2ccc(N)cc2)nn1`, which Potency is on record?
A: The Potency was “inactive”.

Q: Which Potency does the source give for `CCCCCCn1c(=O)c2c(ncn2C)n(C)c1=O` here?
A: Its Potency is “inactive”.

Q: With `CCCc1c2oc(C(=O)O)cc(=O)c2cc2c(=O)cc(C(=O)O)n(CC)c12` as the compound, how does the Potency read?
A: The Potency was “inactive”.

Q: For `N#CSCC(=O)O`, which Potency is on record?
A: The Potency was “inactive”.

Q: Which Potency does the source give for `CC(C)CCCCCCc1ccc(OCCOCCO)cc1` here?
A: The Potency was “inactive”.

Q: With `CCc1nnc(NS(=O)(=O)c2ccc(N)cc2)s1` as the compound, how does the Potency read?
A: Its Potency is “inactive”.

Q: For `C=CCc1cc(OC)c(O)c(C(=O)NCCO)c1`, which Potency is on record?
A: Its Potency is “inactive”.

Q: For `CC(=O)O[C@H]1CC[C@@]2(C)C(=CC[C@@H]3[C@@H]2CC[C@]2(C)C(C(C)=O)=CC[C@@H]32)C1`, which Potency is on record?
A: The Potency was “inactive”.

Q: With `NC(Cc1ccc(F)cc1)C(=O)O` (stereo not given) as the compound, how does the caspase activation read?
A: Its caspase activation is 0.163% [at 8.39 µM].

Q: Which Potency does the source give for `COc1ccc2nc(NC(=O)Nc3ccccc3)sc2c1` here?
A: Its Potency is “inactive”.

Q: For `Cc1nc(N)nc(N)c1-c1ccc(Cl)c(Cl)c1`, which Potency is on record?
A: The Potency was “inactive”.

Q: With `O=Cc1ccc(O)c(O)c1O` as the compound, how does the Potency read?
A: The Potency was “inactive”.

Q: Which Potency does the source give for `CC(C)OC(C)C` here?
A: Its Potency is “inactive”.

Q: With `O=C(O[C@@H](C(=O)O)[C@@H](OC(=O)c1ccccc1)C(=O)O)c1ccccc1` as the compound, how does the Potency read?
A: Its Potency is “inactive”.

Q: For `CCCCCCCOC(=O)CCC`, which Potency is on record?
A: Its Potency is “inactive”.

Q: For `OCc1c2ccccc2cc2ccccc12`, which Potency is on record?
A: The Potency was “inactive”.

Q: For `CN(CCCN1c2ccccc2CCc2ccccc21)CC(=O)c1ccc(Cl)cc1`, which Potency is on record?
A: Its Potency is “inactive”.

Q: With `CCc1cc(Cl)c(OC)c(C(=O)NC[C@@H]2CCCN2CC)c1O` as the compound, how does the Potency read?
A: The Potency was “inactive”.

Q: For `CCCCNC(=S)NCCCC`, which Potency is on record?
A: The Potency was “inactive”.
